Measured values: PubChem BioAssay (NCI)
The panel holds about 79,000 compounds, 15% with a hit somewhere; the sample as a whole holds those more often. A number with no mark means an inactive call. Calls of active or inactive are those of the source. No stated cut-off is given here; in the data, active means growth inhibition above about 70%; inactive means the rest.

Key:
[1] = NCI Yeast Anticancer Drug Screen. Data for the rad50 strain (AID 155);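 further: 0% = growth of vehicle-only cultures of the same strain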; settings: S. cerevisiae rad50 strain growth inhibition, stronger effect = higher value
Summary of the method: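 Compounds were tested on a yeast strain with an engineered DNA damage repair alteration; the reported value is growth inhibition normalised to vehicle treatment.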

[2] = NCI Yeast Anticancer Drug Screen. Data for the mec2-1 strain (AID 157); settings: S. cerevisiae mec2-1 strain, stronger effect = higher value
Summary of the method: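 Mutant yeast (mec2-1) grown with compound; growth inhibition relative to vehicle control reported.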

[3] = NCI Yeast Anticancer Drug Screen. Data for the sgs1 mgt1 strain (AID 161);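 further: 0% = growth of cultures given vehicle only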; settings: S. cerevisiae sgs1 mgt1 strain, stronger effect = higher value
Summary of the method: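 This yeast growth screen uses a strain with defined DNA-repair lesions; compound-treated growth is compared with vehicle-treated growth.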

[4] = NCI Yeast Anticancer Drug Screen. Data for the cln2 rad14 strain (AID 165);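 further: 0% = growth equal to vehicle treated cultures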; settings: S. cerevisiae cln2 rad14 strain, stronger effect = higher value
Summary of the method: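 Readout is yeast growth inhibition versus vehicle-treated controls, using a strain with cln2 and rad14 alterations exposed to compound.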

[5] = NCI Yeast Anticancer Drug Screen. Data for the bub3 strain (AID 167); settings: S. cerevisiae bub3 mutant strain, stronger effect = higher value
Summary of the method: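 Growth of a checkpoint-deficient yeast mutant is measured after compound exposure. Values represent inhibition relative to vehicle.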

[6] = NCI Yeast Anticancer Drug Screen. Data for the mlh1 rad18 strain (AID 175); settings: S. cerevisiae mlh1 rad18 strain growth inhibition, stronger effect = higher value
Summary of the method: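 Genetically defined yeast (DNA repair-deficient) exposed to compounds; growth inhibition determined relative to vehicle.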

[7] = at 5.0 µM (retest, dose inferred, filed as 0.5)
[8] = at 50.0 µM (retest, dose inferred, filed as 5.0)

SMILES	growth inhibition [1, 7]	growth inhibition [1, 8]	growth inhibition ([1]; at 50.0 µM)	growth inhibition [2, 7]	growth inhibition [2, 8]	growth inhibition ([2]; at 50.0 µM)	growth inhibition [3, 7]	growth inhibition [3, 8]	growth inhibition ([3]; at 50.0 µM)	growth inhibition [4, 7]	growth inhibition [4, 8]	growth inhibition ([4]; at 50.0 µM)	growth inhibition [5, 7]	growth inhibition [5, 8]	growth inhibition ([5]; at 50.0 µM)	growth inhibition [6, 7]	growth inhibition [6, 8]	growth inhibition ([6]; at 50.0 µM)
CCCCN(CC(O)c1ccc(Cl)cc1)c1ccccc1 (stereo not drawn)	-1%	99% (active)	98.8% (active)	-2%	99% (active)	98.8% (active)	-6%	98% (active)	98.8% (active)	1%	93% (active)	98.5% (active)	1%	98% (active)	95% (active)	1%	99% (active)	96.7% (active)
CCOC(=O)C(=Cn1c(=S)[nH]c2ccc([N+](=O)[O-])cc21)C(=O)OCC	33%	53%	-36.2%	17%	22%	-35.2%	33%	41%	0.75%	20%	25%	13.9%	26%	29%	-37.2%	33%	46%	-40.2%
CCN(CC)c1ccc2nc3ccc(N(CC)CC)cc3[n+](-c3ccccc3)c2c1	97% (active)	98% (active)	92.1% (active)	100% (active)	99% (active)	93.7% (active)	92% (active)	99% (active)	98.7% (active)	79% (active)	98% (active)	97.5% (active)	98% (active)	98% (active)	98.7% (active)	99% (active)	99% (active)	98.7% (active)
O=C(O)c1c(Cl)c(Cl)c(Cl)c(Cl)c1-c1c2ccc(=O)cc-2oc2cc(O)ccc12	54%	97% (active)	86.7% (active)	45%	99% (active)	92% (active)	61%	99% (active)	90.5% (active)	57%	98% (active)	91.2% (active)	57%	99% (active)	90.1% (active)	67%	98% (active)	86.2% (active)
[Ce+3].[Cl-].[O-]/N=C(\c1ccccc1)c1ccccn1.[O-]/N=C(\c1ccccc1)c1ccccn1.[O-]/N=C(\c1ccccc1)c1ccccn1	36%	66%	85.5% (active)	28%	76% (active)	85.4% (active)	32%	75% (active)	85.8% (active)	29%	32%	76.7% (active)	41%	95% (active)	88.3% (active)	39%	91% (active)	86.2% (active)
NN(c1ccccc1)c1cccc2ccccc12	2%	96% (active)	-16.4%	-1%	97% (active)	3.7%	1%	97% (active)	39.1%	-4%	95% (active)	-23.8%	-1%	96% (active)	75.9% (active)	1%	96% (active)	25.1%
